Compound activity from PubChem.
Only some compounds are listed: those with a hit (about 2.8% of all), similar ones and a draw of the others.
Peg3 promoter = inhibitors of Peg3 promoter; inhibition, % at 20 µM; AID 588405; HeLa PEG-Prom luciferase reporter, luminescence, overnight; hit rate 1.7% among 360,000;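 active = inhibition of at least 50% at 20 µM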
Shn3 inh set2 = reduces Shn3 3'UTR luciferase signal in osteoblasts; Clone20 osteoblast Shn3 3'UTR firefly luciferase, 24 h; inhibition, % at 12.5 µM; hit rate 0.52% among 360,000; AID 588674;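 active = mean inhibition of at least 75% with every replicate also reaching 75%; inconclusive = mean inhibition at least 75% but some replicate below; inactive = mean inhibition below 75%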
TRPM1 prom inh = MITF TRPM1 promoter inhibition in SK-MEL-5 cells. inhibition, % at 12.5 µM. SK-MEL-5 TRPM1 promoter luciferase, 24 h. AID 488899. hit rate 0.83% among 330,000;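 active = mean inhibition across replicates of 60% or more, whatever share of single replicates reaches that level; inconclusive = some that reach 60%, reason not given; inactive = mean inhibition across replicates below 60%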
HIF-2a inh = HIF-2a inhibition | 786-0 RCC cells HIF-2a reporter, luciferase luminescence, overnight | hit rate 0.72% among 360,000 | inhibition, % at 18.8 µM;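 active = inhibition of the luminescence signal of 40% or more relative to plate controls, in a single-dose primary screen at 18.75 µM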
KKLEB cytotox = reduces viability of KKLEB cystic fibrosis airway cells. KKLEB CF airway cells viability, ATPlite luminescence, overnight; active compounds read low; cells stimulated with P. aeruginosa culture filtrate. activity change (cytotoxicity), % at 5 µM. hit rate 0.36% among 360,000;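 active = corrected activity change at or below -50% at 5 µM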
CF NFkB block = inhibitors of cystic fibrosis induced NF-kB. KKLEB NF-kB-GFP reporter, PAF-induced, GFP fluorescence overnight. inhibition, % at 5 µM. hit rate 0.86% among 360,000;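 active = at least 50% inhibition at 5 µM, scaled per plate between neutral and stimulator controls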;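 also: PAF is a Pseudomonas aeruginosa culture filtrate used as stimulus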
Mdm2-MdmX confirm = Mdm2/MdmX (human) interaction inhibition, confirmed. shares compounds with HIF-2a inh. hit rate 99% among 740. SaOS-2 split-luciferase Mdm2/MdmX complementation, luminescence. inhibition, % at 8 µM;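 active = mean inhibition of the luminescence signal across two replicates at or above 26 percent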
Target sequence (O15151 whole entry, looked up): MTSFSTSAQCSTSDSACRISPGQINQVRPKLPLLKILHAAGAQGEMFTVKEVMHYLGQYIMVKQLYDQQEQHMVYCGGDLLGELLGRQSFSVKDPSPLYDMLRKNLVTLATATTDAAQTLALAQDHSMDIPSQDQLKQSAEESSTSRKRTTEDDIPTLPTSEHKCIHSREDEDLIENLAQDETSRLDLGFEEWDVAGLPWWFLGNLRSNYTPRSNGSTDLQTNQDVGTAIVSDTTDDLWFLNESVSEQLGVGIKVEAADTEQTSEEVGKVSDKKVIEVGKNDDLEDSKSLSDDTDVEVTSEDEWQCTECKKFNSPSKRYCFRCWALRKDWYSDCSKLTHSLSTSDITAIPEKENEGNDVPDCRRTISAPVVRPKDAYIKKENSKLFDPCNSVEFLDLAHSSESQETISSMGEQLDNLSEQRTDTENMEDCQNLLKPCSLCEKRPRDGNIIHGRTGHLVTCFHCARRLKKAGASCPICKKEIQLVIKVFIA
Target sequence (Q00987 whole entry, looked up): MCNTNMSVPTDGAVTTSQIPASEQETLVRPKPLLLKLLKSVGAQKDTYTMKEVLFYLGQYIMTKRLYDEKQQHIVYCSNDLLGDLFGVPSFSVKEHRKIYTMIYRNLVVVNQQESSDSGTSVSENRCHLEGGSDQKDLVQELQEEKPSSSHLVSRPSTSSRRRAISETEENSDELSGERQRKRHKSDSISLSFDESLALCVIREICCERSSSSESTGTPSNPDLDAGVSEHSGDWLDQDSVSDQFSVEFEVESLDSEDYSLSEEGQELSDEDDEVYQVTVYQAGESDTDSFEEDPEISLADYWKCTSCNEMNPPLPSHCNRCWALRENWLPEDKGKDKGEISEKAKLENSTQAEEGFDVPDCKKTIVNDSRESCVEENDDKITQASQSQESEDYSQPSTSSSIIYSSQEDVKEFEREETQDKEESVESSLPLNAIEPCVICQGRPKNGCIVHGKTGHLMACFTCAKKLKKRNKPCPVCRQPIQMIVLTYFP
HIF-2a conf = HIF-2a inhibition, single concentration confirmation | shares compounds with HIF-2a inh | hit rate 56% among 1,800 | inhibition, % at 18.8 µM | 786-0 RCC cells, HIF-2a luciferase reporter luminescence, overnight;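 active = mean inhibition across four replicates of at least 40 percent at the single tested concentration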
HIF-1a cs = inhibits HIF-1a reporter, a counter-screen for HIF-2a inhibitors; inhibition, % at 18.8 µM; MiaPaCa-2 HIF-1a luciferase reporter, desferoxamine, overnight; hit rate 72% among 1,800; shares compounds with HIF-2a inh;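 active = mean inhibition of the reporter signal across four replicates at the single tested dose of 50% or more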
Numbers stand for hits; n = inactive; u = inconclusive; x = not tested or not shown.

SMILES | Peg3 promoter | Shn3 inh set2 | TRPM1 prom inh | HIF-2a inh | KKLEB cytotox | CF NFkB block | Mdm2-MdmX confirm | HIF-2a conf | HIF-1a cs
Cc1c(CCC(=O)N[C@@H](C)C(=O)O)c(=O)oc2c(C)c3oc4c(c3cc12)CCCC4 | n | n | n | 50 | n | n | x | 60 | n
O=C(NCCCN1CCCC1)c1ccc(CS(=O)(=O)c2ccc(Cl)cc2)o1 | n | n | n | n | n | n | x | x | x
N#C/C(=C\c1ccc(Cl)c([N+](=O)[O-])c1)c1ccccn1 | 93 | n | n | 43 | n | n | x | n | 95
CN(C)CCCNc1cc(C(C)(C)C)nc2c(-c3ccc(Cl)cc3)cnn12 | 104 | n | n | n | n | n | 102 | x | x
COc1ccc(NS(=O)(=O)c2cccc(C(=O)N/N=C/c3c(F)c(F)c(F)c(F)c3F)c2)cc1 | 95 | n | n | 51 | n | n | x | n | 80
Cc1cc(S(=O)(=O)NC(C)c2nnc3ccccn23)ccc1Br (stereo not drawn) | n | n | n | n | n | n | x | x | x
O=C(Nc1ccc(F)cc1)c1nc(S(=O)(=O)Cc2ccccc2)ncc1Cl | 100 | 94 | 62 | 86 | -75 | 101 | 102 | 99 | 60
C[C@@]12C(=O)OC(=O)[C@]1(C)C1CCC2O1 | 84 | 94 | 80 | 79 | n | 84 | 100 | x | x
COc1ccc(Cl)cc1-n1c(=S)sc2c(=O)[nH]c(SCC(=O)C(C)(C)C)nc21 | n | n | n | n | n | n | x | x | x
O=C(NNc1nc2ccccc2s1)Nc1ccc(Cl)c(Cl)c1 | n | n | n | 40 | n | n | x | n | n
COc1ccc(/C=N/NC(=O)Nc2cccc3nsnc23)c(OC)c1 | n | n | n | n | n | n | x | x | x
Cc1cccc(OCc2n(CC(=O)OC3CC(C)CCC3C(C)C)c3ccccc3[n+]2C)c1 (stereo not drawn) | 103 | n | 96 | 96 | -57 | 69 | 102 | n | 106
Cc1ccc(C(C)C)c(OCc2ccc(-c3nnco3)cc2)c1 | n | n | n | 69 | n | n | x | 71 | n
CCOC(=O)COc1ccccc1C(=O)c1cnn(-c2ccccc2)c1 | n | n | n | n | n | n | x | x | x
COc1cccc(-c2sc3ccc(OC)cc3c2-c2ccc(O)cc2)c1 | n | n | n | n | n | n | x | x | x
O=C(CCN1C(=O)/C(=C/c2ccccc2)SC1=S)N1CCCCCC1 | 105.4 | n | n | 66.6 | n | n | 102.0 | x | x
CCCC(=O)Nc1ccc(Cc2ccc(NC(=O)CCC)c(C(=O)O)c2)cc1C(=O)O | n | n | n | n | n | n | x | x | x
CCOc1c(Br)cc(CNc2ccc3c(c2)OCCO3)cc1OC | n | n | n | 43 | n | n | x | n | 77
COc1cc(/C=C/C(=O)O)cc(S(=O)(=O)Nc2ccc(S(=O)(=O)N3CCCCC3)cc2)c1OC | n | n | n | n | n | n | x | x | x
Cc1ccc(C)c(S(=O)(=O)N2CCN(C(=O)c3ccc(OCc4c(C)noc4C)cc3)CC2)c1 | n | n | n | n | n | n | x | x | x
CCCCN(CC)Cc1ccc(CNC(=S)Nc2ccc(C)cc2Cl)o1 | n | n | n | 83.5 | n | n | x | 60.0 | 60.5
CC1CCCCCCC1OC(=O)c1ccccc1C(=O)O (stereo not drawn) | n | n | n | n | n | n | x | x | x
CCOC(=O)c1nnc(-c2cccs2)nc1Oc1ccc(Cl)cc1 | n | n | n | 42 | n | n | x | n | n
CC(=O)Nc1ccc(OS(=O)(=O)c2c(C)cc(C)cc2C)cc1 | n | n | n | 50 | n | n | x | 55 | n
CCNC(=S)Nn1cnc2ccccc21 | n | n | n | n | n | n | x | x | x
COc1ccc(OC)c(C(C[N+](=O)[O-])c2c(C)cc3ccccn23)c1 (stereo not drawn) | n | n | n | 44 | n | n | x | n | n
c1ccc(CNc2ncnc3sccc23)cc1 | n | n | n | n | n | n | x | x | x
CC(=O)OCC(=O)C12OC(C)(C)OC1CC1C3CC=C4CC(O)CCC4(C)C3CCC12C (stereo not drawn) | n | n | n | n | n | n | x | x | x
